PubChem BioAssay (NCI)
About 83,000 compounds went through this panel and 20% of them were active in at least one assay; those are over-represented in the sample as a whole.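 Growth was measured after 48 h exposure to one concentration of compound in 96-well plates. Values under 10 count as active.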 Calls of active or inactive are those of the source.

system: MCF7 breast; test: NCI-60 one-dose screen, 48 h (100 = growth as untreated, 0 = no growth, -100 = all killed); conditions: 10 µM unless noted

SMILES	growth
O=C(Nc1ccc(C(=O)Nc2ccc(C3=NCCCN3)cc2)cc1)Nc1ccc(C2=NCCCN2)cc1	70.8% (inactive)
CC(C)C1CCC(C)C(C2(C#N)C(N)=NC(N)=C2C#N)C1=O (stereo not drawn)	92.6% (inactive)
O=C(/C=C/c1ccc2c(c1)OCO2)c1c(O)c2ccccc2oc1=O	88.9% (inactive)
CCNC(=O)C#Cc1ccc2c(C(=Nc3ccc(CN(C)C)cc3)c3ccccc3)c(O)[nH]c2c1	33.1% (inactive)
CNS(=O)(=O)Nc1nccc(Cc2c(C)c3ccc(Oc4ncccn4)cc3oc2=O)c1F	79.2% (inactive)
C[C@@H](NC(=O)c1ncnc(N)c1Cl)c1ncc(C(=O)Nc2cc(C(F)(F)F)c(Cl)cn2)s1	96.2% (inactive)
COc1ccc(Nc2ncccc2NC(=O)c2cn(Cc3cccc(Oc4ccccc4)c3)nn2)cc1	89.9% (inactive)
COc1ccc(OC)c(NC2=C(SCCc3ccccc3)C(=O)c3ccccc3C2=O)c1	69.7% (inactive)
O=C(O)c1ccc2c(c1)nc(Nc1cccc(Cl)c1)c1ccncc12	5.91% (active)
Cc1nc(Nc2n[nH]c3c2CN(C(=O)N[C@H](CN(C)C)c2ccccc2)C3(C)C)c2sccc2n1	-3.74% (active)
NC1(C(=O)N[C@@H](CCO)c2ccc(Cl)cc2)CCN(c2ncnc3[nH]ccc23)CC1	27.4% (inactive)
COC[C@@H](C)n1c(C2CCOCC2)nc2c1C1C=C(OC)C(c3c(C)noc3C)=CC1N=C2 (stereo partly drawn)	15.5% (inactive)
N#CC1(C#N)C(c2cccs2)NC(c2cccs2)C1(C#N)C#N (stereo not drawn)	90.3% (inactive)
Cn1cnc(-c2cc3nccc(Oc4ccc(NC(=S)NC(=O)Cc5ccccc5)cc4F)c3s2)c1	79.5% (inactive)
C#Cc1cccc(Nc2ncnc3cc(OC)c(OCCCCCCC(=O)NO)cc23)c1	8.28% (active)
CCCCn1c(C)nc2ccc(Nc3nc(N4CCN(C)CC4)nc4nc[nH]c34)cc21	83% (inactive)
O=C(Cn1ccc2ccccc21)Nc1ccc(-c2nc3ccccc3s2)cc1	38.2% (inactive)
O=C(NOC[C@H](O)CO)c1ccc(F)c(F)c1Nc1ccc(I)cc1F	93.3% (inactive)
Cc1sc2c(c1C)c(=O)nc1c(-c3nc4ccccc4s3)n[nH]n12	79.6% (inactive)

SMILES	growth
CC1(/C=N/NC(N)=S)NC(=O)NC1=O (stereo not drawn)	94.8% (inactive)
COC(=O)CNC(=O)[C@@H](OC)[C@@H]1Cc2cc3cc(OC4CC(OC5CC(O)C(O)C(C)O5)C(O)C(C)O4)c(C)c(O)c3c(O)c2C(=O)[C@H]1OC1CC(OC2CC(OC3CC(C)(O)C(O)C(C)O3)C(O)C(C)O2)C(O)C(C)O1 (stereo partly drawn)	7.64% (active)
COc1ccc2c(CCC(c3ccccc3)c3ccccc3)c3[n+](cc2c1OC)CCc1cc2c(cc1-3)OCO2	9.86% (active)
O=C(NC[C@H](O)CO)c1ccncc1Nc1ccc(I)cc1F	49.1% (inactive)
CC(C)(C)OC(=O)N1CCC(O)[C@@H](O[Si](c2ccccc2)(c2ccccc2)C(C)(C)C)[C@H]1/C=C/c1ccccc1 (stereo partly drawn)	36.6% (inactive)
C1=C\COCc2cc(ccc2OCCN2CCCC2)Nc2nccc(n2)-c2cccc(c2)COC/1	-25.1% (active)
COc1cccc(Nc2ncnn3ccc(CN4CC[C@@H](N)[C@H](O)C4)c23)c1	58.8% (inactive)
C=C1C(=O)O[C@H]2[C@H]1CC/C(C=Nc1c(N)cc(C(F)(F)F)cc1C(F)(F)F)=C\CC[C@@]1(C)O[C@@H]21	-2.09% (active)
CO[C@H]1C[C@@H]2CC[C@@H](C)[C@@](O)(O2)C(=O)C(=O)N2CCCC[C@H]2C(=O)O[C@H]([C@H](C)C[C@@H]2CC[C@@H](OC(=O)C(C)(CO)CO)[C@H](OC)C2)CC(=O)[C@H](C)/C=C(\C)[C@@H](O)[C@@H](OC)C(=O)[C@H](C)C[C@H](C)\C=C/C=C/C=C/1C	5.53% (active)
N#Cc1ccc(-n2nnc3ccccc32)cc1C#N	82% (inactive)
CCN(CC)CCNc1ccc(N=Nc2cnc3ccccc3c2)c2ccccc12	-79.2% (active)
O=c1[nH]c(N2CCOCC2)nc2scc(-c3ccccc3)c12	92.2% (inactive)
CSc1nc2ncncc2[nH]1	94.4% (inactive)
CN1CCC(CNc2ccc3ncc(-c4cccc(OC(F)(F)F)c4)n3n2)CC1	-49.5% (active)
Nc1c2c(c(O)c3c1=C(CO)C=N3)=NCCS2	-50.8% (active)
COc1cc2nccc(Oc3ccc(NC(=O)Nc4cc(C)on4)c(Cl)c3)c2cc1OC	22.8% (inactive)
CN1CCN(c2nc(C3=C(c4c[nH]c5ccccc45)C(=O)NC3=O)c3ccccc3n2)CC1	95.1% (inactive)
COc1cnc2c(c1)C(=O)c1c-2n(CCCn2ccnc2)c(=O)c2cc(Cl)ccc12	7.47% (active)
COc1ccc(-c2nocc2-c2cc(OC)c(OC)c(OC)c2)cc1	24.3% (inactive)
